Test systems include SR leukemia; RPMI-8226 leukemia; OVCAR-8 ovarian; OVCAR-5 ovarian; OVCAR-4 ovarian; SK-OV-3 ovarian; IGROV1 ovarian; OVCAR-3 ovarian; HS 578T breast; NCI/ADR-RES ovarian.
Holding throughout (assay): NCI-60 one-dose screen, 48 h (100 = growth as untreated, 0 = no growth, -100 = all killed)
What all share (conditions): 10 µM unless noted

Each structure is given as a SMILES string. This is part of a sample that, as a whole, favours compounds with a hit. Of some 83,000 tested, about 20% had one in any assay.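 For each line, cells grew in 96-well plates with the test compound present at a single concentration for 48 hours.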 Values without a mark were called inactive. Calls of active or inactive are those of the source. Rule for the calls: active = growth percent below 10; inactive = the rest.

Take `CC(C)C1C2=C(NCCN1C(=O)Cc1ccccc1)C(C)(C)N(Cc1ccccc1)C2=O` (stereo not given): the growth in the assay on SR leukemia is 106%; in the assay on RPMI-8226 leukemia it was 102%; with OVCAR-8 ovarian it was 100%; with OVCAR-5 ovarian, 102%; in the assay with OVCAR-4 ovarian, 104%; in the assay on SK-OV-3 ovarian, 93.5%. Besides, the growth with IGROV1 ovarian was 98.8%; with OVCAR-3 ovarian, 102%; with HS 578T breast, 103%; in the assay with NCI/ADR-RES ovarian, 99%.

Regarding `CCN1C(=O)/C(=c2\sc3n(c2=O)NC2C(N=3)N(CC)C(=O)N2CC)c2ccccc21` (stereo not given), the growth with SR leukemia was 22.7%; in the assay on RPMI-8226 leukemia it was 64.9%; in the assay on OVCAR-8 ovarian it was 46.5%; in the assay with OVCAR-5 ovarian, 53.8%; in the assay with OVCAR-4 ovarian it was 46%; in the assay with SK-OV-3 ovarian, 70.2%. The growth in the assay on IGROV1 ovarian is 41.6%; with OVCAR-3 ovarian, -12.7% (active); in the assay on HS 578T breast, 37%; in the assay with NCI/ADR-RES ovarian, 12.1%.

With `N#CC1=C(N)Oc2c(ccc3ccccc23)C1c1ccc([N+](=O)[O-])cc1` (stereo not given), the growth in the assay with SR leukemia is 20.2%; in the assay on RPMI-8226 leukemia, 89.5%; in the assay on OVCAR-8 ovarian it was 93.3%; in the assay on OVCAR-5 ovarian, 95.7%; in the assay on OVCAR-4 ovarian, 90.8%; in the assay with SK-OV-3 ovarian, 80%. Moreover, the growth in the assay on IGROV1 ovarian is 50.4%; with OVCAR-3 ovarian, 76.5%; in the assay with HS 578T breast, 87.5%; with NCI/ADR-RES ovarian, 52.8%.

For the compound `CC(=O)c1cccc(NS(=O)(=O)c2cccc(C(=O)Nc3ccc(Br)cc3)c2)c1`, the growth with SR leukemia is 60.6% [25 µM]; in the assay on RPMI-8226 leukemia, 30.4% [25 µM]; in the assay with OVCAR-8 ovarian it was 57.1% [25 µM]; in the assay on OVCAR-5 ovarian, 77.9% [25 µM]; in the assay with OVCAR-4 ovarian, 47.6% [25 µM]; in the assay with SK-OV-3 ovarian, 58.1% [25 µM]. The growth was 62.4% [25 µM] with IGROV1 ovarian, 66.1% [25 µM] in the assay with OVCAR-3 ovarian, 80.6% [25 µM] in the assay with HS 578T breast and 34.7% [25 µM] in the assay with NCI/ADR-RES ovarian.

On to `C#CC(=O)Nc1cccc2c1cc(C)n2-c1nc2c(c(NCc3ccccc3)n1)CCCC2`, for which the growth in the assay on SR leukemia is -32.2% (active); with RPMI-8226 leukemia, -22.3% (active); with OVCAR-8 ovarian it was -14% (active); in the assay on OVCAR-5 ovarian, -16% (active); with OVCAR-4 ovarian it was -35.7% (active); in the assay on SK-OV-3 ovarian, -94.4% (active). For the same compound, the growth is -28.1% (active) with IGROV1 ovarian, -9.24% (active) with OVCAR-3 ovarian, -7.53% (active) in the assay with HS 578T breast and 6.91% (active) with NCI/ADR-RES ovarian.

For the compound `CCNC(=O)c1[nH]cc(-c2ccc(OC)cc2)c1-c1cc(OC)c(OC)c(OC)c1`, the growth with SR leukemia was 19.5%; in the assay on RPMI-8226 leukemia, 38%; with OVCAR-8 ovarian, 66.3%; in the assay with OVCAR-5 ovarian, 74.6%; in the assay on OVCAR-4 ovarian, 45.7%; with SK-OV-3 ovarian it was 57.7%. Also, the growth is 47.4% in the assay with IGROV1 ovarian, 2.53% (active) in the assay with OVCAR-3 ovarian, 45.3% in the assay on HS 578T breast and 19.8% in the assay with NCI/ADR-RES ovarian.

With `CC(=O)c1c[nH]c2ccc(-c3ccnc(Nc4ccc(NC(=O)c5cccc(F)c5)c(CN5CCOCC5)c4)n3)cc12`, the growth was 4.05% (active) in the assay with SR leukemia; -25.9% (active) in the assay with RPMI-8226 leukemia; 8.7% (active) in the assay on OVCAR-8 ovarian; -4.49% (active) in the assay with OVCAR-5 ovarian; -18.9% (active) in the assay with OVCAR-4 ovarian; 17.8% in the assay on SK-OV-3 ovarian. In addition, the growth is 1.06% (active) in the assay with IGROV1 ovarian, -8.81% (active) with OVCAR-3 ovarian, -20.1% (active) in the assay on HS 578T breast and 1.76% (active) with NCI/ADR-RES ovarian.

With `O=c1[nH]nc(-c2ccc(Cl)cc2)cc1Cc1cccc([N+](=O)[O-])c1`, the growth in the assay on SR leukemia was -44.9% (active); with RPMI-8226 leukemia, 51.6%; with OVCAR-8 ovarian, 101%; with OVCAR-5 ovarian, 107%; in the assay with OVCAR-4 ovarian it was 80%; in the assay on SK-OV-3 ovarian, 88.8%. Further, the growth is 82.4% in the assay on IGROV1 ovarian, 101% with OVCAR-3 ovarian, 49.1% in the assay with HS 578T breast and 101% in the assay on NCI/ADR-RES ovarian.

As to `CC[C@H](CC[C@@H](C)[C@H]1CC[C@H]2[C@@H]3CC=C4C[C@@H](OCCc5nn[nH]n5)CC[C@]4(C)[C@H]3CC[C@]12C)C(C)C`, the growth in the assay with SR leukemia is 105%; in the assay on RPMI-8226 leukemia, 113%; in the assay with OVCAR-8 ovarian, 108%; in the assay on OVCAR-5 ovarian, 108%; in the assay on OVCAR-4 ovarian, 104%; in the assay with SK-OV-3 ovarian, 96.8%. In addition, the growth with IGROV1 ovarian is 100%; in the assay with OVCAR-3 ovarian, 103%; in the assay with HS 578T breast, 113%; in the assay on NCI/ADR-RES ovarian, 98.3%.

For `CCCCCCCCCCCCCCCC(=O)OC[C@@]1(O)C[C@@]23CC[C@@H]4C(C)(C)CCC[C@@]4(C)[C@@H]2CC[C@H]1C3`, the growth was 22.9% in the assay on SR leukemia; 81.9% with RPMI-8226 leukemia; 92.3% with OVCAR-8 ovarian; 108% with OVCAR-5 ovarian; 97.7% in the assay with OVCAR-4 ovarian; 113% in the assay with SK-OV-3 ovarian. For the same compound, the growth was 107% in the assay on IGROV1 ovarian, 103% in the assay with OVCAR-3 ovarian, 98.9% with HS 578T breast and 102% in the assay with NCI/ADR-RES ovarian.

For the compound `COc1cc(-c2cc(=O)oc3cc(O)ccc23)c(OC)c2c1OCO2`, the growth with SR leukemia was 84.2%; with RPMI-8226 leukemia it was 60.2%; in the assay on OVCAR-8 ovarian it was 91.6%; in the assay on OVCAR-5 ovarian it was 91.6%; in the assay with OVCAR-4 ovarian, 68.9%; with SK-OV-3 ovarian, 125%. The growth with IGROV1 ovarian is 91.5%; with OVCAR-3 ovarian, 92.7%; in the assay on HS 578T breast it was 81.9%; with NCI/ADR-RES ovarian it was 92.6%.

For `Clc1nc(Cl)c2ncn(CCOCCn3cnc4c(Cl)nc(Cl)nc43)c2n1`, the growth in the assay with SR leukemia is -75.9% (active); with RPMI-8226 leukemia, -52.8% (active); in the assay with OVCAR-8 ovarian, -83.2% (active); in the assay with OVCAR-5 ovarian it was -85% (active); in the assay with OVCAR-4 ovarian it was -86.1% (active); in the assay on SK-OV-3 ovarian, -98.3% (active). In addition, the growth with IGROV1 ovarian was -95.6% (active); with OVCAR-3 ovarian, -97.4% (active); in the assay with HS 578T breast, -42.5% (active); with NCI/ADR-RES ovarian, -56% (active).

For the compound `O=C(Nc1ccc2cc3ccc(NC(=O)NC4CCCCC4)cc3nc2c1)NC1CCCCC1`, the growth in the assay with SR leukemia was -0.865% (active); in the assay on RPMI-8226 leukemia, 85.6%; in the assay on OVCAR-8 ovarian, 93.4%; in the assay with OVCAR-5 ovarian, 103%; in the assay with OVCAR-4 ovarian it was 92.8%; in the assay on SK-OV-3 ovarian, 95.4%. Besides, the growth in the assay on IGROV1 ovarian was 99.9%; in the assay with OVCAR-3 ovarian it was 98.2%; with HS 578T breast, 36.4%; in the assay on NCI/ADR-RES ovarian it was 106%.
